Among the data in PubChem BioAssay (EPA / NIEHS) are outcome and AC50 values, retold here.

Records with an inconclusive call do not appear. Active and inactive are the calls of the source. The calls were made as follows: active = hit-call score of the fitted dose curve at least 0.9, where 1 is the maximum; inconclusive = response in the unintended direction; inactive = score below 0.9.

Assay [1] concerns the target GAL4 Transcription Factor (Internal Marker), GAL4 (gene 855828) (UniProt P04386). Nature of the assay: ATG_GAL4_XSP1: Attagene TRANS-FACTORIAL Multi-Species (XSP1) HepG2 Assay for GAL4 Transcription Factor (Internal Marker) (AID 2283789). In outline: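 HepG2 cells transiently transfected with multiplexed GAL4-UAS reporter units were exposed for 24 h with 3 nM 6-alpha-fluorotestosterone present. Reporter mRNA was quantified by RT-PCR, FAM labelling, HpaI digestion and capillary electrophoresis; background-control readout, gain-of-signal versus DMSO.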

The nature of assay [2]: ATG_M_19_XSP1: Attagene TRANS-FACTORIAL Multi-Species (XSP1) HepG2 Assay for M19 Transcription Factor (Internal Marker) (AID 2283798). Summed up: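 HepG2 cells transiently transfected with multiplexed GAL4-UAS reporter units, dosed 24 h with 3 nM 6-alpha-fluorotestosterone present for partial AR stimulation. Reporter mRNA measured by RT-PCR with capillary electrophoresis; gain-of-signal fitted relative to DMSO.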

Assay [3] in a line: ATG_M_32_XSP1: Attagene TRANS-FACTORIAL Multi-Species (XSP1) HepG2 Assay for M32 Transcription Factor (Internal Marker) (AID 2283799). Summed up: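 HepG2 cells transiently transfected with multi-species TRANS reporter units, dosed 24 h with 3 nM 6-alpha-fluorotestosterone present. Internal-marker reporter mRNA quantified by RT-PCR and capillary electrophoresis; positive-direction fit versus DMSO.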

Assay [4] deals with Peroxisome proliferator-activated receptor gamma (Homo sapiens) (UniProt P37231). In words: ATG_hPPARg_XSP1: Attagene TRANS-FACTORIAL Multi-Species (XSP1) HepG2 Assay for human Peroxisome Proliferator-activated Receptor gamma (PPARg) (AID 2283800). Summed up: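 HepG2 cells transiently transfected with GAL4-UAS reporter units carrying chimeric NR-Gal4 proteins; 3 nM 6-alpha-fluorotestosterone present. After 24 h dosing, reporter mRNA quantified by RT-PCR and capillary electrophoresis; gain of signal relative to DMSO.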
Peroxisome proliferator-activated receptor gamma (Homo sapiens), sequence (P37231 whole entry, looked up, the tested form may be a part): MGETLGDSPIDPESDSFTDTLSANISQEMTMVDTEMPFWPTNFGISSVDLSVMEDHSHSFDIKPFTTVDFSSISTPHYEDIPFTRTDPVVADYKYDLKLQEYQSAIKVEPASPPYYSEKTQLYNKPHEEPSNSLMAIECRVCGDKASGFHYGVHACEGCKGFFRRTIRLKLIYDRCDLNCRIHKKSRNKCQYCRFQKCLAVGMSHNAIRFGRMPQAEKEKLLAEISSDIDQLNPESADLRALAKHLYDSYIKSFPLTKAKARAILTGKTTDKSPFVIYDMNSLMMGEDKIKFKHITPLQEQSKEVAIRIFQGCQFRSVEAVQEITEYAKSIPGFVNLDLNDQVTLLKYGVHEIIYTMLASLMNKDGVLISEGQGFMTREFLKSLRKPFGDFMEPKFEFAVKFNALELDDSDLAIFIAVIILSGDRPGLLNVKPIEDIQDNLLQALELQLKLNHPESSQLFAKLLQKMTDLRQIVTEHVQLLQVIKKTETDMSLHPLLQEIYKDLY

The subject of assay [5] is zebrafish Peroxisome Proliferator-activated Receptor gamma (PPARg), gene 557037. In words: ATG_zfPPARg_XSP1: Attagene TRANS-FACTORIAL Multi-Species (XSP1) HepG2 Assay for zebrafish Peroxisome Proliferator-activated Receptor gamma (PPARg) (AID 2283801). Summed up: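 HepG2 cells transiently transfected with GAL4-UAS reporter units including a zebrafish PPARg–GAL4 chimera, dosed 24 h with 3 nM 6-alpha-fluorotestosterone present. Reporter mRNA quantified by RT-PCR, FAM labelling, HpaI digestion and capillary electrophoresis; induction versus DMSO.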

The target in assay [6] is mouse Peroxisome Proliferator-activated Receptor gamma (PPARg), Pparg (gene 19016) (UniProt P37238). In words: ATG_mPPARg_XSP1: Attagene TRANS-FACTORIAL Multi-Species (XSP1) HepG2 Assay for mouse Peroxisome Proliferator-activated Receptor gamma (PPARg) (AID 2283802). Summed up:
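HepG2 cells transiently transfected with GAL4-UAS reporter units driven by mouse PPARg–GAL4 chimera; 3 nM 6-alpha-fluorotestosterone present. After 24 h dosing, reporter mRNA quantified by RT-PCR, fluorescent labelling and capillary electrophoresis; gain of signal versus DMSO.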

Assay [7] deals with turtle Thyroid Hormone Receptor, alpha (TRa), gene 101949057. In words: ATG_trTRa_XSP1: Attagene TRANS-FACTORIAL Multi-Species (XSP1) HepG2 Assay for turtle Thyroid Hormone Receptor, alpha (TRa) (AID 2283806). Summed up:
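HepG2 cells transiently transfected with GAL4-UAS reporter units and chimeric receptor-Gal4 constructs, with 3 nM 6-alpha-fluorotestosterone present. Reporter mRNA was quantified 24 h after dosing by RT-PCR, 6-FAM labelling and capillary electrophoresis; gain of signal versus DMSO.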

Assay [8] has as its target zebrafish Thyroid Hormone Receptor alpha (TRa), thraa (gene 30670) (UniProt Q98867). Nature of the assay: ATG_zfTRa_XSP1: Attagene TRANS-FACTORIAL Multi-Species (XSP1) HepG2 Assay for zebrafish Thyroid Hormone Receptor alpha (TRa) (AID 2283807). In outline: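 HepG2 cells transiently transfected with GAL4-UAS reporter units including a zebrafish TRa–Gal4 chimera, dosed 24 h with 3 nM 6-alpha-fluorotestosterone present. Reporter mRNA quantified by RT-PCR and capillary electrophoresis; gain versus DMSO.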

Assay [9] concerns the target human Thyroid hormone Receptor beta (TRb), THRB (gene 7068) (UniProt P10828). In words: ATG_hTRb_XSP1: Attagene TRANS-FACTORIAL Multi-Species (XSP1) HepG2 Assay for human Thyroid hormone Receptor beta (TRb) (AID 2283808). In outline: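 HepG2 cells transiently transfected with reporter units driving GAL4-UAS reporters for chimeric NR-Gal4 proteins; 24 h chemical exposure with 3 nM 6-alpha-fluorotestosterone present. Reporter mRNA quantified by RT-PCR and capillary electrophoresis, gain of signal versus DMSO.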

The target of assay [10] is zebrafish Thyroid Hormone Receptor beta (TRb), thrb (gene 30607) (UniProt Q9PVE4). Nature of the assay: ATG_zfTRb_XSP1: Attagene TRANS-FACTORIAL Multi-Species (XSP1) HepG2 Assay for zebrafish Thyroid Hormone Receptor beta (TRb) (AID 2283809). Summed up: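 HepG2 cells transiently transfected with multiplexed GAL4-UAS reporter units expressing chimeric zebrafish TRb–Gal4. Dosed 24 h with 3 nM 6-alpha-fluorotestosterone present; reporter mRNA measured by RT-PCR, HpaI digestion and capillary electrophoresis; gain of signal versus DMSO.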
zebrafish Thyroid Hormone Receptor beta (TRb), thrb (gene 30607), sequence (Q9PVE4 whole entry, looked up, the tested form may be a part): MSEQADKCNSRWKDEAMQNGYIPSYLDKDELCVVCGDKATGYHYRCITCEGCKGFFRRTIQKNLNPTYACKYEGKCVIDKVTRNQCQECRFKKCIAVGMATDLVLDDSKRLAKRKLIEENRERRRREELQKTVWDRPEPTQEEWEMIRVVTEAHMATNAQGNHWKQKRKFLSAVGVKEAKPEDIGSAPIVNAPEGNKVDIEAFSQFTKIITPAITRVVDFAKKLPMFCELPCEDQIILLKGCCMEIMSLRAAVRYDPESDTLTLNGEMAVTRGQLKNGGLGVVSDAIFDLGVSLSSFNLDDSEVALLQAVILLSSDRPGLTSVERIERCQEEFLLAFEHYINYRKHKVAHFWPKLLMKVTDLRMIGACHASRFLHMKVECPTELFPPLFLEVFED

The nature of assay [11]: ATG_XTT_Cytotoxicity_XSP1: Cytotoxicity Assessment in the Attagene TRANS-FACTORIAL Multi-Species (XSP1) HepG2 Assay (AID 2283810). Summed up: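 XTT viability readout taken at 24 hours post-dosing in HepG2 liver cells co-treated with 3 nM 6-alpha-fluorotestosterone. Signal loss relative to DMSO controls reflects cytotoxicity.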
Assay [12] relates to turtle Estrogen Receptor (ERa), gene 101933533. In words: ATG_trERa_XSP2: Attagene TRANS-FACTORIAL Multi-Species (XSP2) HepG2 Assay for turtle Estrogen Receptor (ERa) (AID 2283812).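 Also: human HepG2 liver cells transiently expressing turtle ERa-Gal4 chimeric receptor; actives raise reporter signal above DMSO so AC50 reflects agonist activity.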 Summed up: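 HepG2 cells transiently transfected with GAL4-UAS reporter units expressing turtle ERa-Gal4 chimera. Reporter mRNA measured after 24 h dosing by RT-PCR, fluorescent labelling and capillary electrophoresis; gain of signal fitted versus DMSO.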

For assay [13], the target named is Estrogen receptor beta (Homo sapiens) (UniProt Q92731). In words: ATG_hERb_XSP2: Attagene TRANS-FACTORIAL Multi-Species (XSP2) HepG2 Assay for human Estrogen Receptor (ERb) (AID 2283813).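 Also: actives raise reporter mRNA above DMSO so AC50 reflects agonist induction.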 Summed up:
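HepG2 cells transiently transfected with GAL4-UAS reporter units and chimeric human ERb-Gal4, 24 h exposure. Reporter mRNA quantified by RT-PCR with FAM labelling, HpaI digestion and capillary electrophoresis; gain of signal versus DMSO.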

Assay [14] deals with GAL4 Transcription Factor (Internal Marker), GAL4 (gene 855828) (UniProt P04386). In words: ATG_GAL4_XSP2: Attagene TRANS-FACTORIAL Multi-Species (XSP2) HepG2 Assay for GAL4 Transcription Factor (Internal Marker) (AID 2283814).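 Also: GAL4 reporter mRNA background control in MRTU transfected cells not a receptor target.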 Summed up: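 HepG2 cells transiently transfected with GAL4-UAS reporter units, stimulated with 3 nM 6-alpha-fluorotestosterone plus 1.5 nM norgestrel, dosed 24 h. Reporter mRNA by RT-PCR/capillary electrophoresis; gain-of-signal fit versus DMSO, background control.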
GAL4 Transcription Factor (Internal Marker), GAL4 (gene 855828), sequence (P04386 whole entry, looked up, the tested form may be a part): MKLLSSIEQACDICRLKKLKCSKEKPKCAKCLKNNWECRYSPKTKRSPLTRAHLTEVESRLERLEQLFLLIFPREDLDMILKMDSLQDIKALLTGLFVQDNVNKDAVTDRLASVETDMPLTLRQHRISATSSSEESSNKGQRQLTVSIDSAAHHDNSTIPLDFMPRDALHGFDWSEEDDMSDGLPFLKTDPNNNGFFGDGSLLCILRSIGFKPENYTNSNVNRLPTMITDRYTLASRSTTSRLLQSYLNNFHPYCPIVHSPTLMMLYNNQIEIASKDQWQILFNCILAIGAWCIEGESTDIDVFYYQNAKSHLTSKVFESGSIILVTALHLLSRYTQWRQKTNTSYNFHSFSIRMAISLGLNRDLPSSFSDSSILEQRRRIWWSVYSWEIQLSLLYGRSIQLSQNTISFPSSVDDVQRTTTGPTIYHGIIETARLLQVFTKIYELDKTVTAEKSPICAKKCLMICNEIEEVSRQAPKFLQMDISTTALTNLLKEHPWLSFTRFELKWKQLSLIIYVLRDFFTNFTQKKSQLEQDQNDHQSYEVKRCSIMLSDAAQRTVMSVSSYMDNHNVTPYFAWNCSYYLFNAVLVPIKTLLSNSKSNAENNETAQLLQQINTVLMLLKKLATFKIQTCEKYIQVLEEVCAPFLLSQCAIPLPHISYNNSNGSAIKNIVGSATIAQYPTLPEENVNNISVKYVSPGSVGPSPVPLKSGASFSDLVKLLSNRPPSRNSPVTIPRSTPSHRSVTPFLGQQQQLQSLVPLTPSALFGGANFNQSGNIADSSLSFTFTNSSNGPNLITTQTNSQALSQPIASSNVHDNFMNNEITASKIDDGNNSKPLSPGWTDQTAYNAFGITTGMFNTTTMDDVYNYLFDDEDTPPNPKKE

Assay [15] deals with Estrogen receptor beta (Homo sapiens) (UniProt Q92731). Nature of the assay: ATG_hERb_XSP1: Attagene TRANS-FACTORIAL Multi-Species (XSP1) HepG2 Assay for human Estrogen Receptor (ESR2) (AID 2283788). Summed up:
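Measured endpoint is transcriptional gain of signal from a GAL4-UAS reporter controlled by chimeric ERβ in HepG2 liver cells. Exposure lasts 24 h alongside 3 nM 6-alpha-fluorotestosterone, with DMSO as negative control.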

A short description of assay [16]: ATG_M_06_XSP2: Attagene TRANS-FACTORIAL Multi-Species (XSP2) HepG2 Assay for M06 Transcription Factor (Internal Marker) (AID 2283811).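 Also: hits are increases in signal above the DMSO baseline.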 Summed up:
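HepG2, multiplexed reporter transfection; 24 h dosing; AR stimulated with 3 nM 6-alpha-fluorotestosterone + 1.5 nM norgestrel; RNA → RT-PCR → 6-FAM primer extension → HpaI → CE. Positive direction vs DMSO.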

In another assay the target is AR (gene 367) (UniProt P10275). Nature of the assay: ACEA_AR_antagonist_80hr: ACEA Biosciences xCELLigence Real-Time Cell Analysis on Androgen Receptor Antagonism for Proliferation (AID 2283787).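 Also: 22Rv1 human prostate cancer cells with growth followed by electrical impedance; hits lower the impedance growth signal relative to DMSO.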 In outline: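 Growth-kinetic antagonist readout in 22Rv1 cells, taken 80 h after continuous compound exposure. Activity fitted as signal loss relative to DMSO negative control.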
AR (gene 367), sequence (P10275 whole entry, looked up): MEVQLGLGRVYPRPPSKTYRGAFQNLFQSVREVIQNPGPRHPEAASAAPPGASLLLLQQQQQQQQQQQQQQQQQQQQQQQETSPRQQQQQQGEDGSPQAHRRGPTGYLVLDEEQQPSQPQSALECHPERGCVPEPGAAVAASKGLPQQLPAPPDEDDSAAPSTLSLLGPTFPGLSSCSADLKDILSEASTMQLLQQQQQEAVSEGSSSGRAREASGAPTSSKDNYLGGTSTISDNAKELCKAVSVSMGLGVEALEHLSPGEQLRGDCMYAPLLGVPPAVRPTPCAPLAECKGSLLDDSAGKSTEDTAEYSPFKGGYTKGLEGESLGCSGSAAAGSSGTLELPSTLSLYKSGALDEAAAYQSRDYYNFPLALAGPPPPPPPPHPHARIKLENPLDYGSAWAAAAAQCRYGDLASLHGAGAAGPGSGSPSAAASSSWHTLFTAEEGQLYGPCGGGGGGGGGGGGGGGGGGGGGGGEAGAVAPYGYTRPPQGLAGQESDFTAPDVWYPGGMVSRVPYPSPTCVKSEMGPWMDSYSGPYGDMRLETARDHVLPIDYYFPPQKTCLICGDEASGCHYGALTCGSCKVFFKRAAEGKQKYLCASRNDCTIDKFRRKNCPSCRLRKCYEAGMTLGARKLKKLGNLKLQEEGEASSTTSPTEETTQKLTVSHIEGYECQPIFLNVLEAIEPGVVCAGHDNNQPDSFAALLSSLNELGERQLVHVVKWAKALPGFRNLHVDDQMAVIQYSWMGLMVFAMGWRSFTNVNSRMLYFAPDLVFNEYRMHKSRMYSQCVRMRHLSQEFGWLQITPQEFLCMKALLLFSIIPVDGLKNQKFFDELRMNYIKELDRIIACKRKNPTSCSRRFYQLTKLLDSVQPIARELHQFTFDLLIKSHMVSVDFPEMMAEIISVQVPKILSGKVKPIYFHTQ

The nature of assay [17]: ATG_M_06_XSP1: Attagene TRANS-FACTORIAL Multi-Species (XSP1) HepG2 Assay for M06 Transcription Factor (Internal Marker) (AID 2283790). In outline:
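Transfected HepG2 multi-reporter system treated 24 h in the presence of 3 nM 6-alpha-fluorotestosterone. The M06 internal marker transcript was quantified by RT-PCR with capillary electrophoresis as a background control, and gain of signal was scored versus DMSO.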

Assay [18] deals with frog Thyroid hormone Receptor alpha (TRa), thra-a (gene 397942) (UniProt P15204). In words: ATG_frTRa_XSP1: Attagene TRANS-FACTORIAL Multi-Species (XSP1) HepG2 Assay for frog Thyroid hormone Receptor alpha (TRa) (AID 2283804). Summed up: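 HepG2 cells transiently transfected with frog TRa-GAL4 chimeric reporter units, dosed 24 hr with 3 nM 6-alpha-fluorotestosterone present; reporter mRNA quantified by RT-PCR, fluorescent labelling and capillary electrophoresis, gain of signal versus DMSO.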

The target in assay [19] is human Thyroid hormone Receptor alpha (TRa), THRA (gene 7067) (UniProt P10827). In words: ATG_hTRa_XSP1: Attagene TRANS-FACTORIAL Multi-Species (XSP1) HepG2 Assay for human Thyroid hormone Receptor alpha (TRa) (AID 2283805). Summed up:
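HepG2 cells transiently transfected with GAL4-UAS reporter units expressing chimeric NR-Gal4 proteins, dosed 24 hours with 3 nM 6-alpha-fluorotestosterone present. Reporter mRNA measured by RT-PCR and capillary electrophoresis; gain of signal fitted versus DMSO.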

zebrafish Thyroid Hormone Receptor alpha (TRa), thraa (gene 30670), sequence (Q98867 whole entry, looked up, the tested form may be a part): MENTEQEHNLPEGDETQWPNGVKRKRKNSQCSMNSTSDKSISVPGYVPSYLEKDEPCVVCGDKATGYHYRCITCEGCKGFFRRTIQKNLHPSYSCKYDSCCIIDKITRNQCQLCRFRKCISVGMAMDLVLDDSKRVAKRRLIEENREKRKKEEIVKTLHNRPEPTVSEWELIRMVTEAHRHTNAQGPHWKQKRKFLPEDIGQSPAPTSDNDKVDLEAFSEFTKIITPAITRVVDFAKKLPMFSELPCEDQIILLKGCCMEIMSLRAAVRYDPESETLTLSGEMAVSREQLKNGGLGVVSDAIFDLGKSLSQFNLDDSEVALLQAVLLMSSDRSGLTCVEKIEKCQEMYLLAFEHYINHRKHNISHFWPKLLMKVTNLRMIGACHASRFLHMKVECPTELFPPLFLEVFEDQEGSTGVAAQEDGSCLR
Estrogen receptor beta (Homo sapiens), sequence (Q92731 whole entry, looked up, the tested form may be a part): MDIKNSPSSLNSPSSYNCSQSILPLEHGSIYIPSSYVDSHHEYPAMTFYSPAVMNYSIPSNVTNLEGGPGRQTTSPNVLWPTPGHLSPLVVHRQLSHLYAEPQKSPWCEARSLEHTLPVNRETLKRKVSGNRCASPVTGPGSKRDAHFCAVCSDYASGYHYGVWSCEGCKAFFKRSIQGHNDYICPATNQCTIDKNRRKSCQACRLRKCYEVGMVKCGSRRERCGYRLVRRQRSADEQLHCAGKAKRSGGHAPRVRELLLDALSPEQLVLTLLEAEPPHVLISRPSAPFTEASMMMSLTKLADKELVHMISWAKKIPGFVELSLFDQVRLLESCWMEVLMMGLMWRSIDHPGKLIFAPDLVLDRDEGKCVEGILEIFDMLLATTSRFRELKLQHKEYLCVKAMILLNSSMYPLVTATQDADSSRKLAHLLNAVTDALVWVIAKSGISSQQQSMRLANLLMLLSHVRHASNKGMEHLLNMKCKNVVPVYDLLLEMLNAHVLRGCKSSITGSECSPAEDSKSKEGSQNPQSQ
human Thyroid hormone Receptor beta (TRb), THRB (gene 7068), sequence (P10828 whole entry, looked up, the tested form may be a part): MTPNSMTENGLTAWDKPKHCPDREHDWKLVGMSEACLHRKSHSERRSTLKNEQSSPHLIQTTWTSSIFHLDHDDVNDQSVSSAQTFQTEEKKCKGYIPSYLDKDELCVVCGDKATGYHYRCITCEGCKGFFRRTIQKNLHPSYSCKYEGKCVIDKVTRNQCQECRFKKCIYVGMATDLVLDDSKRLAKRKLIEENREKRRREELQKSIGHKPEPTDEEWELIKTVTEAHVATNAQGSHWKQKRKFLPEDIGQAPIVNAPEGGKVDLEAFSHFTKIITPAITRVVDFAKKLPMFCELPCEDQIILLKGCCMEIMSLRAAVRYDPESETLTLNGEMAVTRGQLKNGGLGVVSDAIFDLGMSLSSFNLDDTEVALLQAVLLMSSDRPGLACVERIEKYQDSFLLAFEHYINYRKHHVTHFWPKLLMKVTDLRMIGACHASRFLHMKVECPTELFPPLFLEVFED
mouse Peroxisome Proliferator-activated Receptor gamma (PPARg), Pparg (gene 19016), sequence (P37238 whole entry, looked up, the tested form may be a part): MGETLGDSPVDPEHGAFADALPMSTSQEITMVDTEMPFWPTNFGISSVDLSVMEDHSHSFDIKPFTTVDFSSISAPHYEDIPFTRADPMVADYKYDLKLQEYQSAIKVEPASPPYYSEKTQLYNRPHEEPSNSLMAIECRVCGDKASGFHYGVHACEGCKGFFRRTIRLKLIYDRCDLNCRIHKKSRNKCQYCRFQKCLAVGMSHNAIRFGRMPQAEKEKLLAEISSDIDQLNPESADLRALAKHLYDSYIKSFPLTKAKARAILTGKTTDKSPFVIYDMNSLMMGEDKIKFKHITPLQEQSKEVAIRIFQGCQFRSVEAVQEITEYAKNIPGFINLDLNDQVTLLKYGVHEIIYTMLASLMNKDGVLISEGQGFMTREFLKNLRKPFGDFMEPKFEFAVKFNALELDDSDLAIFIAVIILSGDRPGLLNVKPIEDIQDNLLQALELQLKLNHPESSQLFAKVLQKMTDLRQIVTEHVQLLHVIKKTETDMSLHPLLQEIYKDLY

As a reminder, the AC50 is the concentration at which the activity in the assay is half-maximal. For `CCCCOC(=O)c1ccccc1C(=O)OCCCC`, the call in [1], in [2], in assay [3], in assay [5], in [7] and in assay [8] was inactive. The compound was called inactive in assay [9], in assay [10], in [11], in assay [13] and in [14]. The AC50 was 27.5 µM (active) in [4], 27.9 µM (active) in assay [6] and 42.3 µM (active) in [12].
As for `OC(c1ccc(Cl)cc1)(c1cncnc1)c1ccccc1Cl` (stereo unspecified), the AC50 in assay [15] was 1.98 µM (active); in assay [5] it was 34.9 µM (active); in assay [12], 1.49 µM (active); in assay [13], 25.4 µM (active). Besides, the call in assay [4], in assay [6], in assay [8], in [11], in [16] and in [14] was inactive.
Consider `N#Cc1nn(-c2c(Cl)cc(C(F)(F)F)cc2Cl)c(N)c1S(=O)C(F)(F)F` (stereo unspecified), for which the AC50 with AR (gene 367) is 58 µM (active).
Consider `COP(=S)(OC)Oc1nc(Cl)c(Cl)cc1Cl`, for which the AC50 in assay [15] is 27.1 µM (active); in assay [4], 2.29 µM (active); in assay [6], 3.73 µM (active); in assay [12] it was 55.8 µM (active). In addition, the outcome in [17], in assay [2], in assay [7], in assay [10], in assay [16] and in [13] was inactive.
As to `CO/C=C(/C(=O)OC)c1ccccc1Oc1cc(Oc2ccccc2C#N)ncn1`, the AC50 with AR (gene 367) was 61.2 µM (active). Moreover, the compound was classed as inactive in [15], in assay [1], in assay [17], in [5], in assay [6] and in assay [18]. Also, the result in assay [19], in assay [7], in assay [8], in [9], in assay [10] and in [16] was inactive. The call in [12] was inactive.
With `CCOP(=S)(OCC)SCn1c(=O)oc2cc(Cl)ccc21`, the call in assay [17], in assay [2], in assay [4], in assay [5], in [9] and in assay [11] was inactive. Besides, the compound was called inactive in [16], in assay [12], in [13] and in assay [14]. The AC50 was 26.7 µM (active) in assay [6] and 49.8 µM (active) in assay [10].
